Assay [1] can be described thus: AP1 Signaling Pathway (AID 357). Also: % is scaled to controls: 0 for no effect and ±100 for the full control effect. Conditions: ME-180 AP-1-bla reporter, EGF-induced, beta-lactamase ratio, 5 h. A digest of the protocol: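 Read-out was the 460nm/530nm emission ratio (excitation 405nm) after CCF4 loading for 2.5 hours at room temperature. Cells carried an AP-1-driven beta-lactamase reporter, were stimulated with EC50 EGF plus compound for 5 hours, and AC50 values came from titrations.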

Assay [2] concerns the target Cytochrome P450 1A2 (Homo sapiens) (UniProt P05177). Briefly: p450-cyp1a2 (AID 410; calls by dose curve;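 also: -100% = full effect of reference inhibitor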). Conditions: recombinant CYP1A2, luciferin-ME demethylation, luminescence; series mostly up to 57 µM. Put shortly:
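Luminescent demethylation readout: Luciferin-ME (100uM, equal to Km) turned over by 20nM CYP1A2 for 60 min at room temperature after NADPH regeneration addition, following 10 min compound preincubation. Normalization used 57 uM furafylline as full inhibition.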

The nature of assay [3]: NFAT Signaling Pathway (AID 444).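 Also: carbachol stimulus at about its EC50 of 1 µM final; % is scaled to controls: 0 for no effect and ±100 for the full control effect.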 Conditions: Jurkat NFAT-bla M1, carbachol, beta-lactamase ratio, 5 h. Put shortly:
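Jurkat cells carrying an NFAT-driven β-lactamase reporter and co-transfected muscarinic M1 receptor were treated with compound plus carbachol (1 uM final, an EC50 level) for 5 h at 37 °C. CCF4 loading followed for 1 h at RT; 460/530 nm ratio gave %activity.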

The nature of assay [4]: Stat Signaling Pathway (AID 446).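 Also: ME-180 cervical cancer cells given 40 pM IL-6 alongside compound; SIE-controlled beta-lactamase reporter measured as 460/530 nm FRET emission ratio; % is scaled to controls: 0 for no effect and ±100 for the full control effect.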 The following applies: ME-180 (cervical carcinoma) SIE beta-lactamase reporter, IL-6 stimulated, 5 h. A digest of the protocol: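 FRET read-out (405 nm excitation, 460/530 nm emission) of a beta-lactamase reporter under a STAT-inducible element in ME-180 cervical carcinoma cells. Cells with compound receive 40 pM IL-6 for 5 h. Values are normalised to AC90 stimulation and AC90 JAK-inhibitor controls.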

In assay [5] the target is Glucocorticoid receptor (Homo sapiens) (UniProt P04150). As to the kind of experiment: GR-GFP Redistribution (AID 450;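 active = compounds whose dose series gives a full or clear partial fitted curve of increased nuclear translocation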; also: potency is read from the fitted curve at half-maximal effect). The following applies: U2OS GR-GFP nuclear translocation, laser cytometry, 2 h.
Sequence of Glucocorticoid receptor (Homo sapiens) (P04150 whole entry, looked up, the tested form may be a part): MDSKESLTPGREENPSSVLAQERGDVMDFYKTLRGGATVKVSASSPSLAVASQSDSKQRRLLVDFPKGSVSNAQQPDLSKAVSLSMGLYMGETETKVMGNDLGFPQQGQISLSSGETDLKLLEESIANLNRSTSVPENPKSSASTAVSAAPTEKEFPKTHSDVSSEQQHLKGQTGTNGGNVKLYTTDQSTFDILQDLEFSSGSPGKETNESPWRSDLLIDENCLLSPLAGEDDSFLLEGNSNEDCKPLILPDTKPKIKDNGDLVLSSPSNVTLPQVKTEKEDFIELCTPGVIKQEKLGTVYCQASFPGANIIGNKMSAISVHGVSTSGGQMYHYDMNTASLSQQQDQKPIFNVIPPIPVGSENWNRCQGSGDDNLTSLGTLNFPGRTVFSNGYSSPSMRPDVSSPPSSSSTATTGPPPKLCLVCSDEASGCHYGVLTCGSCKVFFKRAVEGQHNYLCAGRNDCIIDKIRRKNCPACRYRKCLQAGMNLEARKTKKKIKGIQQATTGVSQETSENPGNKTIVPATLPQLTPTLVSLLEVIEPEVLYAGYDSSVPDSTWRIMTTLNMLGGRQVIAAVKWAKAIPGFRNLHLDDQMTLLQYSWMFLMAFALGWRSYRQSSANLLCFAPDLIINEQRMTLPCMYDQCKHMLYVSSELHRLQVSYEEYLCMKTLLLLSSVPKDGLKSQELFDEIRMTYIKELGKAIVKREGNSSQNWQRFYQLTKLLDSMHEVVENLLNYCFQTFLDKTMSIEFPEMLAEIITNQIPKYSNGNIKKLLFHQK
Assay [6] shares this target. As to the kind of experiment: GR-EFC Redistribution (AID 451; calls by dose curve; also: potency is read from the fitted curve at half-maximal effect). Conditions: CHO-K1 GR-EFC translocation, beta-gal luminescence, 2 h. A digest of the protocol: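 CHO-K1 cells stably expressing nuclear-localized β-gal enzyme acceptor and GR fused C-terminally to the enzyme donor fragment; ligand-driven nuclear translocation restores β-gal by complementation. Compounds titrated up to 46 uM final, 2 h at 37 °C; luminescence read.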

In assay [7] the target is Mitogen-activated protein kinase 10 (Mus musculus) (UniProt Q61831). Briefly: JNK3 AlphaScreen Assay (AID 530).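 Also: kinase came from lysate of stimulated human HepG2 cells; % is scaled to controls: 0 for no effect and ±100 for the full control effect.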 The following applies: JNK3 lysate, c-Jun phosphorylation; series mostly up to 57.1 µM. A digest of the protocol: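 Phosphorylation of biotinylated GST-cJun(1-79) at Ser73 is measured by AlphaScreen proximity luminescence. Enzyme is JNK3 in HepG2 lysates activated with interleukin-1beta and tumor necrosis factor alpha; ATP is 10 uM final.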
Background: Bead proximity is the source of the signal in Alpha formats.

The target in assay [8] is 3',5'-cyclic-AMP phosphodiesterase 4B (Homo sapiens) (UniProt Q07343). Briefly: qHTS Assay for Inhibitors of PDE-IV (AID 607; active = well fitted activation curve with a large enough effect in the main read-out, with a control signal flat, not every such curve was filed as active; also: % of control where 0% means no effect). The following applies: HEK293 ACTOne CNG channel cells, membrane potential fluorescence; series mostly up to 22.9 µM. A digest of the protocol:
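Cell-based read-out of cAMP via a modified cyclic nucleotide-gated channel and membrane potential dye (535/590 nm) in HEK293 cells expressing PDE4 endogenously. Compounds tested up to 22.9 uM final; 100 uM RO 20-1724 reference.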
For orientation: Quantitative high-throughput screening tests each substance at several concentrations.

Assay [9] can be described thus: qHTS Assay for Lipid Storage Modulators (AID 1519; calls by dose curve). Conditions: Drosophila S3 cells, BODIPY lipid droplet/cell ratio, laser cytometry, cells loaded with oleic acid. Put shortly: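 Cells seeded at 5,000 per well were treated with compounds over a concentration series and loaded with oleic acid (400 uM, as added). Lipid droplet fluorescence (488 nm excitation, 500-530 nm channel) was read by laser-scanning cytometry and normalized to 20 uM Triacsin C.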

In assay [10] the target is Ubiquitin carboxyl-terminal hydrolase 1 (Homo sapiens) (UniProt O94782). Briefly: Inhibitors of USP1/UAF1: Pilot qHTS (AID 504865; active = well fitted curve in the direction sought with a large enough effect; an effect the other way counts as inactive or inconclusive;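 also: rhodamine fluorescence freed from ubiquitin-rhodamine substrate followed over time; top concentration of the series differs between compounds; % is scaled to controls: 0 for no effect and ±100 for the full control effect; nearly all actives have a fitted effect of over 35% in size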). The following applies: purified USP1/UAF1, Ub-rhodamine cleavage fluorescence; series mostly up to 54.9 µM. Put shortly:
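1nM USP1/UAF1 + cpd, 15 min RT; start w/ Ub-Rho 150nM final; kinetic FL 480/540 nm, 6 reads q60 s. Buffer 50mM HEPES pH 7.8, 0.5mM EDTA, 1mM TCEP, 0.01% Tween-20, 0.1 mg/ml BSA.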

Assay [11] in a line: qHTS profiling for inhibitors of Plasmodium falciparum proliferation (AID 504749; active = well fitted curve in the direction sought with a large enough effect; an effect the other way counts as inactive or inconclusive;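 also: 0% = DMSO vehicle and full inhibition = artemisinin control; nearly all actives have a fitted effect of over 60% in size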). The following applies: P. falciparum in erythrocytes, SYBR Green DNA, 72 h, at 28.7 µM (top of the series). Put shortly:
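Quantitative HTS: compounds pinned into medium, infected erythrocytes added (0.3% parasitemia, 2.5% hematocrit), 72 h culture at 37 C under 5% CO2. Saponin/Triton lysis with SYBR Green I, overnight RT, then fluorescence read.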

Assay [12] deals with Lysosomal acid glucosylceramidase (Homo sapiens) (UniProt P04062). Briefly: Glucocerebrosidase-p2 (AID 348; in the data active = potency below about 10 µM; also: potency is read from the fitted curve at half-maximal effect). The following applies: purified GBA, blue fluorogenic substrate, 40 min. Put shortly: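 Normal human glucocerebrosidase (0.2 nM) with blue fluorogenic substrate (80 uM final) in citrate/phosphate pH 5.9 with 10mM sodium taurocholate, 0.01% tween-20; 40 min RT, NaOH/glycine stop; fluorescence Ex 365/Em 440; AC50 from a titration from 0.6 nM upwards.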
Sequence of Lysosomal acid glucosylceramidase (Homo sapiens) (P04062 whole entry, looked up): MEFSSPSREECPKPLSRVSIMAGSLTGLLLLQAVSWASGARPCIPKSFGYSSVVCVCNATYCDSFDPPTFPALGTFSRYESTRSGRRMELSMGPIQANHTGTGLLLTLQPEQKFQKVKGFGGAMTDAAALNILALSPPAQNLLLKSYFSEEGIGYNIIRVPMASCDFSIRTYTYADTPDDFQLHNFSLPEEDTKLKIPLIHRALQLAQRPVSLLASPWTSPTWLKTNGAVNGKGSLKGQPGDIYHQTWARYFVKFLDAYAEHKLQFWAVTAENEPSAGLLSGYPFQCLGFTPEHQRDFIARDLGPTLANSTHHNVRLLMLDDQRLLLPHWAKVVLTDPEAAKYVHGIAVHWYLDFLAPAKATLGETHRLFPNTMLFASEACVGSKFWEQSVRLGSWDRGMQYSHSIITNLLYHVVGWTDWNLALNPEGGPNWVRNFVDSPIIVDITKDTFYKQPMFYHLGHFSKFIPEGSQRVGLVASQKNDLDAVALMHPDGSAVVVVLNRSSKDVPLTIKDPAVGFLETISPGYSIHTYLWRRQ

A short description of assay [13]: Confirmation and Secondary Assay for Modulators of Hemoglobin Beta Chain Splicing at IVS2 654 locus (AID 910; active = well fitted curve in the direction sought with a large enough effect; an effect the other way counts as inactive or inconclusive;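 also: per-well total GFP intensity by laser scanning cytometry after 2-day treatment; % of control where 0% means no effect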). Conditions: HeLa EGFP-654 splicing reporter, GFP fluorescence, 48 h; series mostly up to 38.3 µM. Put shortly:
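HeLa cells stably carrying EGFP interrupted by mutant beta-globin IVS2-654 intron (CMV-driven) were treated with compound for 2 days at 37C; corrected splicing was scored as total peak GFP intensity per well (488 nm excitation, 500-520 nm emission).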

The mark [14] stands for this setting: measured here: cell count channel max response.
Setting [15] is: measured here: lipid channel max response.
[16] abbreviates: at 7.69 µM (top of the series) unless noted.

The structures appear in SMILES notation. “And” between values parts separate entries of the source, which are not always exact repeats. Identical values can stand only once. Records with an inconclusive call do not appear. The source made the active and inactive calls. Unless noted, calls follow the shape of the dose curve; as a rule, active = well fitted curve in either direction with a large enough effect (not every such curve was filed as active); inconclusive = small, poorly fitted or top-dose-only effect, or another doubt; inactive = flat fitted curve, though single readings scatter. Some results are limits rather than exact numbers.

Sequence of 3',5'-cyclic-AMP phosphodiesterase 4B (Homo sapiens) (Q07343 whole entry, looked up): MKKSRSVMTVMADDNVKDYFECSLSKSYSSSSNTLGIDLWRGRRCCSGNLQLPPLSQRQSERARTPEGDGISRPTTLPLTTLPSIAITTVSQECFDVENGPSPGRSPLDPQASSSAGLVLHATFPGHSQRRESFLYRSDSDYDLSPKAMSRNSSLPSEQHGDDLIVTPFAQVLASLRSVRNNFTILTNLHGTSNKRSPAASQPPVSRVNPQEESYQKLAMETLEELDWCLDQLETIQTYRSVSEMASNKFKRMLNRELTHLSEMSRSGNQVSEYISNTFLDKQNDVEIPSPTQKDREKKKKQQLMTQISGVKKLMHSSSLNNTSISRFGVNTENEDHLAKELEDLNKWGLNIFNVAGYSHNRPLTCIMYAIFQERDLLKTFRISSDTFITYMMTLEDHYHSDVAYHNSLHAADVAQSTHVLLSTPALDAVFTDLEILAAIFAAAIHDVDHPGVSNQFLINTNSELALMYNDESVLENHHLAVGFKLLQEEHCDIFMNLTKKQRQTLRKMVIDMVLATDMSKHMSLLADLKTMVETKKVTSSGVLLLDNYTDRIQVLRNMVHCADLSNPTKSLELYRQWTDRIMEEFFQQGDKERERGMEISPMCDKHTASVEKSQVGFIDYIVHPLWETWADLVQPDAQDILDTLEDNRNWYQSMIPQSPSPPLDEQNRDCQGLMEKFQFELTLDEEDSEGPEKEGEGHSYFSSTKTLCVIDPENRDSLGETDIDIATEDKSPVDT
Sequence of Cytochrome P450 1A2 (Homo sapiens) (P05177 whole entry, looked up): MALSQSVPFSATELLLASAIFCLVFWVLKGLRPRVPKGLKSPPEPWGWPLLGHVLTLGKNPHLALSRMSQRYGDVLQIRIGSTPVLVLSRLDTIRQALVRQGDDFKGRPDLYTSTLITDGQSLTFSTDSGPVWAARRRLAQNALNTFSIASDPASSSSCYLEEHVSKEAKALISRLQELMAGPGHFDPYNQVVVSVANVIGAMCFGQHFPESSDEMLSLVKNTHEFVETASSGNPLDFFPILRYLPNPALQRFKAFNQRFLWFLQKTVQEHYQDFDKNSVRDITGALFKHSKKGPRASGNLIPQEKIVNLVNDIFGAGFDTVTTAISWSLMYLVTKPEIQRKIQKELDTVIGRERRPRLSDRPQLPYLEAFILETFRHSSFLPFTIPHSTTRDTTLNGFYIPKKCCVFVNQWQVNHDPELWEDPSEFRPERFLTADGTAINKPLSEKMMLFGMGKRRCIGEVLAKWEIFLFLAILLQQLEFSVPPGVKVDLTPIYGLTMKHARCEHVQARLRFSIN
Sequence of Ubiquitin carboxyl-terminal hydrolase 1 (Homo sapiens) (O94782 whole entry, looked up): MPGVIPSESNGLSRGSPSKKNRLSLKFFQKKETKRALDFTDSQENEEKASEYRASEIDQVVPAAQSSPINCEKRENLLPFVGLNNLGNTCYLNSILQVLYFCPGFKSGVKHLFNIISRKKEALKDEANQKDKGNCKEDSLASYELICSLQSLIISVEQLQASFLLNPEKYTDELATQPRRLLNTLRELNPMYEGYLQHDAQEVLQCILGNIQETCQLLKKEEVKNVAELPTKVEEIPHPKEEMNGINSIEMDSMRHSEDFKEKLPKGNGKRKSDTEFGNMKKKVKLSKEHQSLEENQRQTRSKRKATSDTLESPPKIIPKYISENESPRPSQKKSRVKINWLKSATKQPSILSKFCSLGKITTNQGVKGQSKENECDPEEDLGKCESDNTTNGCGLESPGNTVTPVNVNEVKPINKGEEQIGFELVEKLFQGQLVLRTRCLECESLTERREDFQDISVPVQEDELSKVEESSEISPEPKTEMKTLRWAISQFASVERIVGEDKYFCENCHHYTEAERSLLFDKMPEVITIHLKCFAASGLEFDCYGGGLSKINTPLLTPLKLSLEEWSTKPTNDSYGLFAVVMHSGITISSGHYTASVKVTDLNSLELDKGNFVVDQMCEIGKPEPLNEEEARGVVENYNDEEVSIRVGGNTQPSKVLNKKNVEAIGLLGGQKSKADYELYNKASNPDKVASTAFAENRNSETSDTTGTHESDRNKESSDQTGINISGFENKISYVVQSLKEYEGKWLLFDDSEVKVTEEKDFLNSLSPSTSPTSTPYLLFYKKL

For `CCCN(CCC)C(=O)[C@@H](CCC(=O)O)NC(=O)c1ccccc1`, the activity change, negative = inhibition in assay [1] (at 17.2 µM (top of the series)) was 0.378% (inactive); in [1] (at 38 µM (top of the series)) it was -3.39% (inactive); in [3] (at 17.2 µM (top of the series)), -4.73% (inactive); in assay [3] (at 38 µM (top of the series)) it was -3.22% (inactive); in [9] (at 25.7 µM (top of the series)), 0.554% (inactive). The Potency result in assay [2], in assay [7], in assay [8] and in assay [10] was “inactive” each time. Also, the activity, negative = inhibition was -4.56% (inactive) in assay [4] (at 17.2 µM (top of the series)), -1.87% (inactive) in assay [4] (at 38 µM (top of the series)), 5.79% (inactive) in assay [11] (parasite line A) and 7.29% (inactive) in assay [11] (parasite line B). Also, the Potency in [5] was > 46 µM (inactive) and > 20.6 µM (inactive); in [6], > 46 µM (inactive) and > 20.6 µM (inactive). Further, the values for the max response in assay [9] (setting [14]) and in assay [9] (setting [15]) were 5.84% and 4.96%, respectively.
As to `N#CCCn1c(=O)c(CCc2ccccc2)nc2cnc(N3CCOCC3)nc21`, the values for the Potency in assay [12], in assay [5] and in assay [6] were > 11.4 µM (inactive), > 9.22 µM (inactive) and > 46 µM (inactive), respectively. For the same compound, the activity change, negative = inhibition in assay [3] (setting [16]) was -3.78% (inactive); in assay [9] (at 57.5 µM (top of the series)) it was 4.17% (inactive). The activity, negative = inhibition in [4] (setting [16]) is 26.7% (inactive). Besides, the Potency result in [7] is “inactive”. The max response was 19.8% in assay [9] (setting [14]) and 22.7% in [9] (setting [15]).
Consider `N#Cc1ccc(CN2CCCC3(CCNCC3)C2)cc1`, for which the figures for the Potency in assay [12] and in [6] were > 11.4 µM (inactive) and > 46 µM (inactive), respectively. In addition, the activity change, negative = inhibition was 6.69% (inactive) in [1] (setting [16]), -22.5% (inactive) in assay [3] (setting [16]) and 1.45% (inactive) in [9] (at 57.5 µM (top of the series)). The activity, negative = inhibition in [4] (setting [16]) is -0.579% (inactive). Moreover, the Potency result in assay [7] and in assay [8] was “inactive” each time. Also, the values for the max response in assay [9] (setting [14]) and in [9] (setting [15]) were 12.8% and 18.2%, respectively.
Regarding `Cc1cccc(CNc2ccnc(-c3cccc(NS(C)(=O)=O)c3)n2)c1`, the results for the Potency in assay [12], in assay [5] and in assay [6] were > 11.4 µM (inactive), > 46 µM (inactive) and > 46 µM (inactive), respectively. Besides, the activity change, negative = inhibition is -18.5% (inactive) in [1] (setting [16]), 9.66% (inactive) in assay [3] (setting [16]) and 8.1% (inactive) in assay [9] (at 57.5 µM (top of the series)). For the same compound, the Potency entry in assay [7], in assay [8] and in assay [13] was “inactive” throughout. The values for the max response in assay [9] (setting [14]) and in assay [9] (setting [15]) were 4.58% and -1.23%, respectively.

Values taken from PubChem BioAssay (NCATS).
